The text below walks through data of PubChem BioAssay (NCATS).

Results filed as inconclusive are left out. Where a call stands in place of a potency, no number is given. Active and inactive are the calls of the source. The call rests on the fitted dose curve; in most records, active means well fitted inhibition curve with a large enough effect; inconclusive means small, poorly fitted or top-dose-only effect; inactive means no such curve, though single readings can be large or run the other way.

The target of the test is N-terminal Xaa-Pro-Lys N-methyltransferase 1 (Homo sapiens) (UniProt Q9BV86). In words: qHTS Assay for Inhibitors of N-terminal methyltransferase 1 (NTMT1): LOPAC validation of the NTMT1 SAHH-coupled ThioGlo3 Assay (AID 1347143).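 Further: SAH from peptide methylation measured as thiol fluorescence via SAHH coupling and ThioGlo3; nearly all actives have a fitted effect of over 70% in size.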 Particulars: recombinant NTMT1, SAHH-coupled ThioGlo3 fluorescence; series mostly up to 114 µM. In a few lines: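 NTMT1 125nM + cpds (various conc.), 1 min RT; add SAM 100uM/SAHH 10uM/ThioGlo3 15uM (addition mix). SAHH-coupled thiol detection, Ex340/Em450, t0 and 30 min RT; signal normalized to background. LOPAC 1280-cpd pilot.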
Sequence of N-terminal Xaa-Pro-Lys N-methyltransferase 1 (Homo sapiens) (Q9BV86 whole entry, looked up): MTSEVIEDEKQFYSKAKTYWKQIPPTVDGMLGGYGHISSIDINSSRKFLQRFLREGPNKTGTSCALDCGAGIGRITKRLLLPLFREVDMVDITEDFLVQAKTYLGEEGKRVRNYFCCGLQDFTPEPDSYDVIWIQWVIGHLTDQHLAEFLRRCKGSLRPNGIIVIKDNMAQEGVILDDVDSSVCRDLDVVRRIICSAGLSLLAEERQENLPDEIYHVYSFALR
On the technique in general: In qHTS, concentration-response curves come from the screen itself.
Turning to `COc1cc(C(O)CN)ccc1O` (stereo not given), the Potency result is “inactive”.
With `CCCCc1ccc(C(=O)O)nc1` the entry was “inactive”.
With `CCCN1CCC[C@H](c2cccc(O)c2)C1` the entry was “inactive”; with `NC(CCP(=O)(O)O)C(=O)O` (stereo not given), “inactive”; with `S=C(NC1CCCCC1)N1CCC(c2cnc[nH]2)CC1`, “inactive”.
With `O=C1CCCN1CC#CCN1CCCC1` the entry was “inactive”; with `NC(=NCCC[C@H](N)C(=O)O)N[N+](=O)[O-]`, “inactive”.
As to `O=C(Cc1ccc(Cl)c(Cl)c1)N1CCCCC1CN1CCCC1` (stereo not given), the Potency entry is “inactive”.
With `C[C@]12CCC3C(CC[C@H]4C[C@H](O)CC[C@]34C)C1CC[C@@H]2C(=O)CO` (stereo not given in full) the entry was “inactive”.
With `CCCN(CCC)C1CCc2ccc(O)cc2C1` (stereo not given) the entry was “inactive”; with `C[C@@H]1O[C@H](C[N+](C)(C)C)C[C@H]1O`, “inactive”.
With `c1ccc2sc(C3(N4CCCCC4)CCCCC3)cc2c1` the entry was “inactive”; with `C#CCOC(=O)C1=CCCN(C)C1`, “inactive”; with `NCCc1c[nH]c2ccccc12`, “inactive”.
With `CC(=O)NCCc1c[nH]c2ccccc12`, the Potency result is “inactive”.
With `CCCN(CCC)[C@@H]1CCc2ccc(O)cc2C1` the entry was “inactive”.
With `NC(N)=NOCCC(N)C(=O)O` (stereo not given) the entry was “inactive”.
With `NC(CP(=O)(O)O)C(=O)O` (stereo not given) the entry was “inactive”; with `C[N+]1(C)C2CC(OC(=O)[C@H](CO)c3ccccc3)CC1C1OC12` (stereo not given in full), “inactive”.
Take `c1ccc(C2(c3ccccc3)CC2C2=NCCN2)cc1` (stereo not given): the Potency entry was “inactive”.
Consider `NC(=O)CN1CC(O)CC1=O` (stereo not given), for which the Potency result was “inactive”.
With `O=C(O)[C@@H]1CCN1` the entry was “inactive”.
With `C[C@]12N[C@H](Cc3ccccc31)c1ccccc12` the entry was “inactive”; with `O=C(O)Cc1cnc[nH]1`, “inactive”; with `CC(=O)[C@H]1CCC2C3CC[C@H]4C[C@H](O)CC[C@]4(C)C3CC[C@@]21C` (stereo not given in full), “inactive”.
